Results filed as inconclusive are left out. Calls of active or inactive are those of the source. Calls come from the whole dose curve; as a rule, active = well fitted inhibition curve with a large enough effect; inconclusive = small, poorly fitted or top-dose-only effect; inactive = flat fitted curve, though single readings scatter.
Assay: Secondary Assay for lipid storage modulators: Cytotoxcity for probe SAR round 2
Text: NIH Molecular Libraries Probe Production Centers Network [MLPCN] NIH Chemical Genomics Center [NCGC] MLPCN Grant: 1 R03 MH085686-01 Assay Submitter (PI): Beller, Mathias; Max-Planck-Institut fur Biophysikalische Chemie, Germany. NCGC Assay Overview: Storing lipids as a reservoir for energy or the anabolism of elementary metabolites is a common feature of probably all cells and is conserved from bacteria to humans. The universal cellular lipid storage organelle is the so-called lipid storage droplet (LD). Although ubiquitous, LDs share a simple structure composed of a hydrophobic core that harbors the storage lipids, which is shielded by a droplet-specific phospholipid monolayer to which proteins are attached. The current model of LD biogenesis involves an incorporation of the lipid core into the membrane leaflets of the endoplasmic reticulum (ER) followed by a subsequent budding-like maturation of a LD, which ultimately pinches off. Once released, LD volume can increase by localized lipogenesis or fusion of existing droplet. Storage lipids are re-mobilized enzymatically by lipase activity. […]
Assay Protocol Summary: Cytotoxcity assay was performed with embryonic Drosophila S3 cells (Bloomington Drosophila Genomics Resource Center [DGRC]). […] Luminescence was detected on the Perkin Elmer ViewLux.

With CCC/C=C/C/C=C/C=C/C=N/NN=O the outcome was “inactive”.
